According to PubChem BioAssay AID540353 (National Center for Advancing Translational Sciences (NCATS), 2011):
The other results are listed elsewhere or left out. Results filed as inconclusive are left out. The source made the active and inactive calls. Calls follow the shape of the dose curve; as a rule, active = well fitted inhibition curve with a large enough effect; inconclusive = small, poorly fitted or top-dose-only effect; inactive = no such curve, though single readings can be large or run the other way.

assay: qHTS for Inhibitos of Bacillus subtilis Sfp phosphopantetheinyl transferase (PPTase): Chemistry Optimization Followup in B. Subtilis HM489; conditions: B. subtilis HM489 (acpS-) growth, BacTiter-Glo, 5 h; series mostly up to 114 µM
From the text: Phosphopantetheinyl transfer is a process essential to cellular viability and maintenance. Cellular permeable and stable compounds acting as PPTase inhibitors are anticipated to be antimicrobial agents in organisms with complimenting genotypes. […] This experiment evaluated a series of test compounds for antimicrobial activity with B. subtilis HM489 (genotype: acpS- and sfp+), a strain that contains a targeted lesion in the acpS locus and thus requires a functional Sfp gene product for viability. [Mootz HD, 2001] This strain is expected to be sensitized to cell-permeable Sfp inhibitors. NIH Chemical Genomics Center [NCGC] NIH Molecular Libraries Probe Centers Network [MLPCN] MLPCN Grant: MH083266-01 Assay Submitter (PI): Michael Burkart, University of California, San Diego
Innoculum preparation. Bacillus subtilis HM489 is maintained on lysogeny broth (LB) solidified by the addition of 1.5% w/v agar. Single colonies were used to LB medium (2 mL) and shaken overnight at 30 masculineC. In the morning, this culture (100 uL) was used to seed a fresh LB medium (10 mL) and was shaken at 30 masculineC until the culture OD600 reached 0.5. This culture was diluted 1:100 in fresh LB medium to provide the inoculum below. Bacterial susceptibility. LB medium (2 uL) is dispensed into wells of a sterile white 1536-well plate. Test compounds (23 nL) prepared as serial dilutions in DMSO are added to the plate by pintool transfer. Innoculum (2 uL) is added; the plates are covered with a vented Kalypsys assay lid and incubated at 30 masculineC. After 5 hrs, Bac-Titer Glo (4 uL; Promega Corp, Madison, WI) is added to the plates. They are incubated 10 minutes at room temperature and then the luminescence detected in a ViewLux multimodal plate reader.

Potency, active:
Cc1ccc(N2CCN(C(=S)Nc3cc(C)ccn3)CC2)cc1 33.2 µM, Cc1cc(C)nc(NC(=S)N2CCN(c3ccc(Cl)cc3F)CC2)c1 23.5 µM, FC(F)(F)c1cccc(N2CCN(C(=S)Nc3ccncc3)CC2)c1 59.1 µM, Cc1cc(C)nc(NC(=S)N2CCN(c3cccc(C(F)(F)F)c3)CC2)c1 33.2 µM, Cc1cc(C)nc(NC(=S)N2CCN(c3ccc(Cl)cc3C(F)(F)F)CC2)c1 10.5 µM, COc1ccnc(NC(=S)N2CCN(c3ncc(C(F)(F)F)cc3Cl)CC2)c1 11.8 µM, COc1cccc(NC(=S)N2CCN(c3ccccc3C(F)(F)F)CC2)n1 23.5 µM

Potency, inactive:
COc1cccc(NC(=S)N2CCN(c3ccc(Cl)cc3Cl)CC2)n1, Cc1cc(C)nc(NC(=S)N2CCN(c3ccc4nonc4c3)CC2)c1
